Screening results from PubChem BioAssay.
D2 PAM-1 = human D2 receptor positive allosteric modulation. AID 624464. P14416. potentiation, % (no concentration beside the values). actives 0.23% (n = 360,000). DiscoveRx D2 beta-arrestin cells, luminescence, 90 min; 100% = 57 uM dopamine signal; in the data active = potentiation above about 50%; inconclusive = mostly about 30% to 49%
Target sequence (P14416 whole entry, looked up): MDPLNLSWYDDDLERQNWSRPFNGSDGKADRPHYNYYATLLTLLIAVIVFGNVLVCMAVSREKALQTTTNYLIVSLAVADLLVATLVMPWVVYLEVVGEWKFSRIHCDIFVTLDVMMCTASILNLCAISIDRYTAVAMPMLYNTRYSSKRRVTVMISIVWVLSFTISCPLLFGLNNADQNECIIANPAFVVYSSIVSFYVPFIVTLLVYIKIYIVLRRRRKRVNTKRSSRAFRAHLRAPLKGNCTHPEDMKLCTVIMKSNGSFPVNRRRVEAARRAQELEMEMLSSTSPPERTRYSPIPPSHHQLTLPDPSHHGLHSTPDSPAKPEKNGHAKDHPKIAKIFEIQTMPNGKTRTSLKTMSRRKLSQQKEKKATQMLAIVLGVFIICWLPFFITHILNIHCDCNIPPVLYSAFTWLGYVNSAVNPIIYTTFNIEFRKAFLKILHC
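PathHunter beta-arrestin assay in DiscoveRx D2 cells. Compounds were added with an EC20 of dopamine (50 nM final) for 90 min at 37 deg C. Luminescence was read 1 h after detection reagent, with 57 uM dopamine as the EC100 control.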
D2 PAM-2 = positive allosteric modulators of human D2 dopamine receptor. potentiation, % at 10 µM. actives 0.34% (n = 340,000). HEK293 T-REx D2, calcium flux, EC20 dopamine potentiation;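 active = potentiation over 3 SD above the plate norm, cut at about 30% in these data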; note: 0% is about no effect
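Tetracycline-induced Hek293 Trex D2 cells, force-coupled to calcium, loaded with no-wash calcium dye. Compound added with 180 s kinetic read for agonism, then EC20 dopamine and a further 180 s read for potentiation.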
D2 ag-1 = D2 dopamine receptor (human) agonism; P14416; HEK293 T-REx D2 cells, calcium flux agonist mode; activation, % at 2 µM; actives 0.53% (n = 340,000);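 active = activation over 3 SD above normal in the single-dose calcium agonist read, cut at about 30% in these data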; note: 0% is about no effect
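Calcium-flux readout, 1 cycle/sec over 180 s following compound pin transfer, in inducible HEK293 Trex D2 cells (force-coupled); dopamine controls included. Positive calcium responses during this window marked compounds as potential agonists.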
D2 ag-2 = agonists of human D2 dopamine receptor (beta-arrestin); activation, % (test concentration not listed); DiscoveRx PathHunter D2 beta-arrestin, luminescence, 90 min; 100% = 57 uM dopamine signal; actives 0.084% (n = 360,000); P14416; in the data active = activation above about 40%; inconclusive = between about 15% and that limit
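Agonist mode: compounds alone added to overnight-plated D2 PathHunter cells for 90 min at 37 C, with 57 uM final dopamine (EC100) defining full response. Beta-arrestin recruitment detected by chemiluminescent reagent, read after 1 h at ambient temperature.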
D2 antagonist = antagonists of human D2 dopamine receptor. actives 2% (n = 340,000). P14416. HEK293 TREx D2 cells, calcium flux, dopamine EC80. inhibition, % at 10 µM; in the data active = inhibition above about 30%; inactive = below that, where a call was filed; note: 0% is about no effect
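In this primary screen, negative modulation is detected by tracking calcium flux after an EC80 dopamine challenge in inducible HEK293 T-REx D2 cells preexposed to test compound for 180 s.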
The depositor's hits bear a star; ? = inconclusive; . = no result shown. In the library only some 2.4% were active in any assay of this set; here they are far more common.

SMILES	D2 PAM-1	D2 PAM-2	D2 ag-1	D2 ag-2	D2 antagonist
Fc1ccc(CNCCCSc2nnnn2-c2ccccc2)cc1	.	7	-2	.	.
COc1ccc(NC(=S)N2CCN(C(=O)c3ccco3)CC2)cc1	-5	-9	3	-3	32*
CCOC(=O)c1ccc(N2C(=O)Cc3ccccc3C2=O)cc1	1	5	1	-3	-8
COc1cccc(C2CC(=O)Nc3c2c(=O)n(C)c2nc4ccccc4n32)c1 (stereo not given)	.	-7	-1	.	.
O=C(NCCc1ccccc1)C1CCN(S(=O)(=O)c2cccs2)CC1	-3	-14	0	-2	-5
O=S(=O)(c1cccc(NC(=S)Nc2ccc(Br)cc2Cl)c1)N1CCOCC1	-22	9	0	-8	38*
O=C(NCCC(=O)N1CCN(c2ccccn2)CC1)c1ccc(Br)cc1	-9	-14	-1	-3	58*
Cc1ccc(C)c(Cn2nc(-c3cc(C)ccc3C)ccc2=O)c1	-10	-3	1	-1	35*
Cc1cc(NC(=O)CSc2ccccc2)no1	-22	6	-1	-2	2
Cc1ccc(Sc2ccc(N3CCCC(C(=O)Nc4ccc(F)cc4)C3)nn2)cc1 (stereo not given)	.	-4	0	.	.
CN1CCN(CCNC(=O)c2ccc3nc(-c4ccc(F)cc4)c(-c4ccc(F)cc4)nc3c2)CC1	-18	-2	3	1	2
CCOc1ccccc1NC(=O)Cn1cnc2sc(C)c(S(=O)(=O)N3CCC(C)CC3)c2c1=O	.	-6	.	.	.
CN1/C(=C\C=C2/C(=O)Oc3ccccc3C2=O)C(C)(C)c2ccccc21	3	-12	125*	-2	68*
O=S(=O)(c1ccc(OCC(O)CN2CCCC2)cc1)N1CCOCC1 (stereo not given)	-6	3	0	1	2
CCN(c1ccc(C)cc1C)S(=O)(=O)c1nnc(NC(=O)c2ccc(F)cc2)s1	.	5	1	.	.
O=C(C[n+]1cccc(CNC(=O)c2ccc(OC(F)F)cc2)c1)Nc1cc(C(F)(F)F)ccc1Cl	-39	-19	-1	-2	63*
CCCCOC(=O)c1cccc(NC(=O)c2cc3ccccc3o2)c1	.	4	.	.	.
Cc1ccc2c(c1)-c1c(cnn1CC(=O)N1CCN(c3ccccc3F)CC1)CO2	.	-2	0	.	.
CN(CC(=O)Nc1cccc(F)c1)CC(=O)Nc1cccc(S(=O)(=O)N2CCCCCC2)c1	-12	-5	0	-3	-12
CC(C)(C)OC(=O)N1CCC(c2c(C(=O)N3CCOCC3)cnn2-c2cccc(F)c2)CC1	.	-8	1	.	.
O=C(CN1CCN(Cc2ccccc2)CC1)NCCNc1ccc([N+](=O)[O-])cn1	-2	6	1	-4	-8
O=C(CCN1C(=O)c2ccccc2S1(=O)=O)N1CCN(c2ccc(F)cc2)CC1	-3	-9	0	-6	33*
O=C(CC1SC(N2CCOCC2)=NC1=O)Nc1ccc(F)cc1 (stereo not given)	-44	.	.	-3	.
Cc1ccc(C(=O)NC2CCCCC2)cc1	-11	-12	0	1	62*
Brc1cccc(OCCCNC2CCCC2)c1	-24	-26	8	-6	58*
SMILES	D2 PAM-1	D2 PAM-2	D2 ag-1	D2 ag-2	D2 antagonist
CCCNC(=O)CC(NS(=O)(=O)c1ccc(OC)cc1)c1ccco1 (stereo not given)	4	35*	0	4	-11
COc1ccc([C@H]2CC(=O)C=C(c3ccc(F)nc3)C2)cc1OC	2	-6	0	1	4
N/C(=N\OC(=O)c1ccco1)c1ccccc1	?	7	0	9	-7
CCOc1ccc2nc(N3CCC(C(=O)Nc4ccccc4CC)CC3)sc2c1	.	13	.	.	.
COc1ccc(C(=O)c2c(C(F)(F)F)oc3c2C(=O)c2ccccc2C3=O)cc1OC	?	5	2	?	31*
Fc1ccc(C(c2ccc(F)cc2)N2CCN(C/C=C/c3ccccc3)CC2)cc1	-30	-25	-1	-2	65*
Cc1c(C(=O)N2CCCCC2)c(S(=O)(=O)NCc2ccc(Cl)cc2)c(C)n1C	-1	8	1	-3	48*
COc1cc2c(cc1O)C(Cc1ccc(O)cc1)NCC2 (stereo not given)	-25	-24	0	-2	74*
COc1ccc(-c2cn3cccnc3n2)cc1NC(=O)c1cc(C)cc(C)c1	.	-8	0	.	.
O=C(c1cc([N+](=O)[O-])ccc1Cl)N1CCN(Cc2ccc3c(c2)OCO3)CC1	1	5	1	0	44*
CCC(=O)Nc1ccc(NC(=O)c2ccccc2)nc1	-2	1	0	-1	32*
COc1ccc(F)cc1C(=O)C1CCCN(Cc2ccc(Sc3nncn3C)o2)C1 (stereo not given)	-3	-18	1	-4	31*
COc1ccc(-c2noc(CN(C(=O)Cc3ccc(C)cc3)C(C)C)n2)cc1	.	11	.	.	.
COC(=O)c1ccc(-n2c(C)cc(/C=N/n3cnnc3)c2C)cc1	15	6	1	0	31*
Cc1ccc(C(=O)N/C(=C\c2sccc2C)C(=O)NCCCN2CCOCC2)cc1	-11	-9	0	-3	31*
COc1cc(OC)c(C2=Nc3ccc(Br)cc3C(c3ccccc3)N2CC(=O)NN)cc1OC (stereo not given)	-4	-19	0	-6	78*
CC(C)c1ccc(NC(=O)CN2C(=O)COc3ccc(S(=O)(=O)Nc4ccccc4)cc32)cc1	.	2	0	.	.
O=C(Cn1c(=O)c2cccn2c2cccnc21)NCCCN1CCN(c2ccc(F)cc2)CC1	-54	-27	20	1	54*
COC(=O)Nc1nnc(/C=C/c2ccc(OC)cc2)s1	9	1	2	3	31*
CCC1CCCCN1C(=O)CCc1nnc(Cc2cc(OC)ccc2OC)o1 (stereo not given)	2	-6	1	2	-2
O=C(CCN=C1NS(=O)(=O)c2ccccc21)Nc1ccc(Cl)cc1F	-3	-14	-1	4	40*
COc1ccc(C2=NS(=O)(=O)N(C)C(C(=O)N3CCC(C(N)=O)CC3)=C2)cc1	-1	0	1	4	35*
Cc1cc(C)cc(NC(=O)c2cccc(NC3=NC4CS(=O)(=O)CC4S3)c2)c1 (stereo not given)	-7	4	0	-10	34*
O=C1C(Nc2cccc(O)c2)=C(N2CCCCC2)C(=O)c2ccccc21	65*	4	0	4	-5
O=C(NCCC(=O)N1CCC2(CC1)NCCc1[nH]cnc12)c1ccc(Br)cc1	-5	0	1	-1	32*
COc1ccc(NC(=O)CCS(=O)(=O)c2nc(-c3ccc4c(c3)OCO4)cc(C(F)(F)F)n2)cc1	.	6	1	.	.
N/C(Cc1ccc([N+](=O)[O-])cc1)=N\OC(=O)c1ccccc1Br	122*	-11	1	41*	3
